Hits are enriched below; roughly 12% of the tested compounds scored in any of these assays.
Sfp PPTase inh = inhibitors of Bacillus subtilis Sfp phosphopantetheinyl transferase; Q9F4F7; Biochemical Sfp PPTase activity, qHTS; Potency, µM, for the others: largest response in the series, negative = inhibition, usual class: inhibitors; 3.5% of 310,000 active;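 also: the enzyme is Sfp with the accession as filed and its product quenches rhodamine fluorescence; 0% = enzyme reaction without inhibitor and -100% = no enzyme wells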
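Fluorescence-quenching assay: 15 nM Sfp-PPTase preincubated 15 min at room temperature with compound, then 5 uM rhodamine-CoA and 12.5 uM BHQ-2-labelled YbbR peptide added. Fluorescence (ex 525/em 598 nm) read at start and after 30 min; difference gives rate.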
BAZ2B block = BAZ2B (human) inhibition | AlphaScreen BAZ2B-H3K14Ac peptide displacement | Potency, µM (titrated, usually from 114 µM), without a hit: at the top dose activity change, negative = inhibition, most hits filed as inhibitors | 4.4% of 360,000 active; also: % is scaled to controls: 0 for no effect and ±100 for the full control effect; nearly all actives have a fitted effect of over 60% in size
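Complex of BAZ2B and biotin-H3K14Ac (50 nM apiece) forms over 30 min at RT, then faces library compounds up to 110 uM for another 30 min; AlphaScreen beads added, 20 min dark incubation, luminescence read.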
JMJD2A Tudor = blocks the human JMJD2A Tudor domain; O75164; AlphaScreen JMJD2A-Tudor / H3K4me3 peptide binding; Potency, µM (doses to about 114 µM), for inactives: at the highest dose activity change, negative = inhibition, usual class: inhibitors; 4.4% of 390,000 active; AID 504339; also: % is scaled to controls: 0 for no effect and ±100 for the full control effect; nearly all actives have a fitted effect of over 50% in size
HP1b binding inh = inhibitors of HP1-beta chromodomain binding to methylated histone tails; 0.56% of 390,000 active; Potency, µM (doses to about 114 µM), for inactives: at the top dose activity change, negative = inhibition, hits mostly inhibitors; AlphaScreen HP1-beta / biotin-H3K9me3 peptide binding; P83916; also: nearly all actives have a fitted effect of over 70% in size
Target sequence (P83916 whole entry, looked up): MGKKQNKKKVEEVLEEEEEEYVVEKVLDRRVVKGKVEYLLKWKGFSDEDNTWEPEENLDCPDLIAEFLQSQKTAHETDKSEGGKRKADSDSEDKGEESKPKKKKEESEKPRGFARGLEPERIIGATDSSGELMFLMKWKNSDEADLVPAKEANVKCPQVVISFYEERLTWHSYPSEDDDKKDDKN
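HP1-beta protein (50 nM final) preincubated 30 min at room temperature with biotinylated H3(1-18)K9me3 peptide (50 nM) in PBS pH 7.4, 0.01% Tween-20, then compound added for 30 min. AlphaScreen streptavidin donor/nickel chelate acceptor beads (10 ug/mL final), 30 min dark, luminescence read.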
G9a block = G9a (human) methyltransferase inhibition. Q96KQ7. G9a H3K9 monomethylation, AlphaScreen, 2 h. Potency, µM (highest dose often 102 µM), for inactives: top-dose activity, negative = inhibition, actives largely listed as inhibitors. 8.8% of 350,000 active; also: % is scaled to controls: 0 for no effect and ±100 for the full control effect; nearly all actives have a fitted effect of over 75% in size
Target sequence (Q96KQ7 913-1193 limits assumed): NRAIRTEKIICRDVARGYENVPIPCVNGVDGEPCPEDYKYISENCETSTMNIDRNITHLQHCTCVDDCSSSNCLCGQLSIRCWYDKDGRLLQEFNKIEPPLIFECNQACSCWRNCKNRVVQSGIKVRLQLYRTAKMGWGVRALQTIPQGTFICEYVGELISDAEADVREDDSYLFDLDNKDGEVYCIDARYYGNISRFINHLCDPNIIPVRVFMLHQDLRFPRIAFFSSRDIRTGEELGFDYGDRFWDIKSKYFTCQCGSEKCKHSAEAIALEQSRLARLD
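Quantitative HTS format: methyltransferase activity on a biotin-tagged H3K9 peptide is measured by AlphaScreen, using a rabbit anti-monomethyl-H3K9 antibody with streptavidin donor and anti-IgG acceptor beads. Final levels are 20 nM enzyme, 500 nM peptide, 20 uM SAM; 2 h RT.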
An asterisk follows results filed as active; ? = inconclusive; . = no result shown; [ ] = dose if it differs, or a comment. Calls follow the shape of the dose curve; as a rule, active = well fitted curve in the direction sought with a large enough effect; inconclusive = small, poorly fitted or top-dose-only effect, or another doubt; inactive = no such curve, though single readings can be large; an effect the other way counts as inactive or inconclusive. Potency is read from the fitted curve at half-maximal effect.

SMILES	Sfp PPTase inh	BAZ2B block	JMJD2A Tudor	HP1b binding inh	G9a block
O=c1c2cc(Br)ccc2[nH]c(=S)n1Cc1ccccc1	17.9%	11.4%	-5.6%	48.4%	24.6%
O=c1[nH]cccc1-c1nc2ccccc2n1Cc1cccc(Cl)c1	4.2%	2.3%	-7.1%	20.7%	20.5%
O=C(COc1ccc(/C=N/NC(=O)c2ccc(O)cc2)cc1)Nc1cccc([N+](=O)[O-])c1	-26.4%	-35.4%	-23.8%	2.6%	28.2µM*
COCCCN1C(=O)/C(=C\c2cccs2)C(C(=O)OC)=C1C	7.0%	?	-34.5%	-3.1%	?
O=C(N/N=C/C=C/c1ccco1)c1cnccn1	10µM*	13.7%	50.1µM*	7.4%	44.7µM*
CC1(C)CC(=O)c2sc(NC(=O)CN3CCCCC3)nc2C1	-8.0%	.	?	15.3%	14.1µM*
C=CCn1c(-c2cccn(Cc3ccc(Cl)cc3Cl)c2=O)n[nH]c1=S	-2.9%	8.4%	56.2µM*	12.2%	2.82µM*
Brc1cc2c(cc1/C=N/Nc1nc(N3CCCCC3)nc(N3CCCCC3)n1)OCO2	8.0%	?	.	.	-35.4%[59 µM]
c1ccc(CSc2snnc2-c2ccccc2)cc1	-18.1%	309.7%	245.4%	157.9%	99.9%[59 µM]
Cc1ccc(OCC(=O)NNC(=O)[C@@H]2CCCC[C@@H]2C(=O)O)c(Br)c1	26.4%	-13.5%	4.5%	45.5%	-7.2%[0.501 µM]
CC(=O)CC[N+](C)(C)C	.	.	-0.7%	79.4µM*	.
CCc1cccc(C)c1Nc1nn2c(=O)c3ccccc3nc2s1	.	0.5%	-20.3%	?	7.08µM*
CCN(CC)CCCNCC(=O)Nc1ccc(OC)c(Cl)c1	7.1%	50.1µM*	.	.	8.91µM*
CCOC(=O)N1CCN(C(=O)c2ccccc2NS(=O)(=O)c2ccc(C)cc2)CC1	14.4%	-16.9%	-8.1%	22.9%	15.4%
CCOC(=O)c1cnc(SCc2nc(N)nc(Nc3ccc(C)cc3)n2)nc1N	3.6%	-10.9%	-15.1%[11.4 µM]	55.5%	17.8µM*
CC1CCN(CC(CS(=O)(=O)c2ccc([N+](=O)[O-])cc2)N2CCC(C)CC2)CC1 (configuration not stated)	-0.4%	-1.8%	-13.2%[11.4 µM]	20.7%	.
C[C@@H]1NC(=O)[C@H](CCC(N)=O)NC(=O)c2cc([N+](=O)[O-])cc(I)c2NCC[C@@H](C(N)=O)NC1=O	2.0%	?	-35.3%	4.3%	11.2µM*
O=C(OCn1ncc(Br)c(Br)c1=O)c1ccccc1Cl	-16.0%	-9.0%	-9.4%	63.7%	0.5%[12.7 µM]
Cc1[nH]c2ccccc2c1C(=O)C(C)OC(=O)c1ccc(NC(=O)CC#N)cc1 (configuration not stated)	.	-16.9%	-22.6%	28.9%	-42.1%
Cc1cccc(OCC(=O)Nc2c(C)ccc3nsnc23)c1C	.	-2.4%	-10.4%	42.5%	12.5%[59 µM]
COc1ccc(N2CCN(C(=O)Cc3csc(NC(=O)Nc4ccccc4OC)n3)CC2)cc1	.	?	?	-22.6%	7.94µM*
Cc1ccc(S(=O)(=O)N2CCN(C(=O)CSc3ncn[nH]3)CC2)c(C)c1	.	9.4%	-10.3%	5.9%	?
CCN1CCN(c2ncc3c(n2)CCN(Cc2ccc(OC(C)C)cc2)C3)CC1	.	?	?	-11.9%	?
Cc1scc(-c2n[nH]c(=S)n2C(C)c2ccccc2)c1C (configuration not stated)	11.3%	?	79.4µM*	15.7%	2µM*
CC(C)CC(=O)N1CCN(Cc2ccccc2Cl)CC1	2.6%	50.1µM*	-100.0%	?	3.8%[0.501 µM]
SMILES	Sfp PPTase inh	BAZ2B block	JMJD2A Tudor	HP1b binding inh	G9a block
O=C(c1ccc(COc2ccc(Cl)cc2)o1)N1N=C(C(F)F)CC1(O)C(F)F (configuration not stated)	-52.5%	1.5%	5.7%[57.1 µM]	50.9%	-3.4%[59 µM]
COc1ccc(CCC(=O)Nc2cnc3ccccc3c2)cc1	14.5%	0.7%	-13.0%	31.4%	25.5%
O=C(CSc1nc(-c2ccccc2)cs1)Nc1ccccc1[N+](=O)[O-]	3.1%	25.1µM*	?	?	?
COc1ccc(NC(=O)c2nnn(CC(=O)Nc3c(C)cc(C)cc3C)c2N)cc1OC	.	9.3%[57.1 µM]	0.0%	30.9%	9.9%[59 µM]
Nc1ccccc1Nc1cc(-c2ccccc2)nn1-c1cccc(Cl)c1	13.5%	11.2µM*	20µM*	44.7µM*	?
CCOC(=O)CSCC(=O)N1CCC(Cc2ccccc2)CC1	1.2%	7.6%	-6.9%	32.4%	-5.7%
Cc1cc(NC(=O)CSCC(=O)N(c2cccc(Cl)c2)C(C(=O)NC2CCCCC2)c2ccc(O)c(O)c2)no1 (configuration not stated)	-9.2%	12.4%	-23.9%	?	13.4%[59 µM]
CCOc1ccc(CN2CCN(Cc3[nH]c4ccc(OC)cc4c3C)CC2CCO)cc1 (configuration not stated)	7.6%	?	?	-15.4%	?
CCc1ccccc1NS(=O)(=O)c1cccc2nsnc12	3.6%	8.0%	-19.2%	17.6%	-37.2%
Cc1[nH]n(C(N)=S)c(=O)c1N=Nc1cc(-c2ccc(Br)cc2)[nH]n1	3.7%	.	?	?	-48.5%
BrC(=C\c1ccccc1)/C=N/N1CCN(c2ccccn2)CC1	-23.6%	79.4µM*	-28.4%	-4.3%	28.2µM*
O=C(Nc1cc(S(=O)(=O)N2CCOCC2)ccc1N1CCCCC1)c1cc(-c2ccccn2)nc2ccccc12	12.6µM*	-31.3%	79.4µM*	?	2.82µM*
O=C(NCc1ccc(F)cc1)C1CCN(c2cnccn2)CC1	-1.2%	-2.7%	25.1µM*	-13.8%	.
NC(=O)c1sc2nc(N3CCOCC3)c3c(c2c1N)CCCC3	44.7µM*	?	?	-7.1%	70.8µM*
CC(=O)OCC1(C)CN(c2ccccc2)N(C(C)=O)C1=O (configuration not stated)	-37.8%	-14.9%	-10.7%	28.2%	25.1µM*
Nn1c(SCC(=O)Nc2ccccc2Oc2ccccc2)nnc1C1CC1	.	2.1%	-12.4%	18.7%	50.1µM*
CCOC(=O)Cc1csc(NC(=O)c2cc3c(s2)CCCC3)n1	-2.0%	6.8%	-8.8%	-3.1%	-18.5%
Nc1ccc(S(=O)(=O)Nc2nccs2)cc1	-8.6%	.	-13.1%	46.0%	22.0%[21.5 µM]
Cc1ccc(N=Nc2c(C)[nH]n(C(N)=S)c2=O)cc1C	-20.5%	7.3%	-8.9%	2.4%	2.1%[59 µM]
Cc1cccc(C)c1NC(=O)c1cccnc1	6.9%	-2.0%	-1.4%	10.4%	-1.1%[0.501 µM]

Compound activity from PubChem BioAssay.
